This note sets out measurements from the supplement of paper PMC7366291.

Holding throughout (settings): 25 µM; exposure: 24-48 hpf
The subject of assay [1] is Danio rerio Tg(wt1b:EGFP) embryo, pronephros. Description: glomerular separation, fold change vs DMSO control; higher = glomeruli further apart (abnormal). In outline:
(§1)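 Every feature is expressed as a fold change relative to the averaged DMSO-treated embryos of the same day. The exposure ran from 24 to 48 hpf at 28.5°C, with dechorionated Tg(wt1b:EGFP) zebrafish embryos in HEPES-buffered E3 containing 0.003% PTU, 0.5% DMSO and 25 μM compound. Dorsal pronephros images taken in agarose-filled 96-well plates were reduced to maximum projections, on which 16 reference points were set by hand in Fiji for a macro to compute distances and angles. Values more than 2 SD from the feature mean were not used.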

Assay [2] has the same test system. Description: glomerular width (mean of left and right), fold change vs DMSO control; higher = wider glomerulus. In outline: as §1
Assay [3] has the same test system. Description: fraction of imaged embryos annotated as normal kidney; higher = less nephrotoxic; extreme values may be limits of the assay. The essentials:
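Tricaine-anaesthetised Tg(wt1b:EGFP) zebrafish larvae were oriented dorsally in agarose-filled 96-well plates, and their pronephroi were recorded by widefield fluorescence at 470 nm in 10 z-slices. Before this, the dechorionated embryos had been exposed in 12-well plates to 25 μM compound in 0.5% DMSO and 5 mM HEPES-buffered E3 with 0.003% PTU, from 24 to 48 hpf at 28.5°C. Maximum projections were annotated manually for each embryo, and the read-out is the fraction per treatment classed as normal kidney.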

Assay [4] shares this test system. Description: pronephric angle neck segment to proximal convoluted tubule (mean of left and right), fold change vs DMSO control; higher = larger pronephric angle. In outline:
as §1

SMILES strings stand for the structures. Structures can show the parent of a compound that is named as a salt. ± gives the standard deviation or the standard deviation of the averaged measurements.

Consider `CC(C)(Oc1ccc(C2CC2(Cl)Cl)cc1)C(=O)O` (stereo unspecified) [Ciprofibrate], for which, in assay [1], the glomerular separation came out at 1.25 ± 0.62. The glomerular width in assay [2] came to 0.934 ± 0.023. Besides, in assay [3], the “fraction of imaged embryos annotated as normal kidney” value (“fraction of imaged embryos annotated” below) is 0.818. In addition, the “pronephric angle neck segment” value in assay [4] worked out at 1.082 ± 0.0058.

Consider `CC(C)Cn1cnc2c(N)nc3ccccc3c21` [Imiquimod], for which, in assay [1], the glomerular separation came to 0.76 ± 0.31. This molecule also gave a glomerular width in assay [2] of 0.944 ± 0.089. In assay [3], the “fraction of imaged embryos annotated” value came out at 1. In addition, in assay [4], the “pronephric angle neck segment” value was 0.978 ± 0.037.

With `C[C@@H]1[C@H](O)[C@@H](C)/C=C/C=C/C=C/C=C/C=C/C=C/C=C/[C@H](O[C@@H]2O[C@H](C)[C@@H](O)[C@H](N)[C@@H]2O)C[C@@H]2O[C@](O)(C[C@@H](O)C[C@@H](O)[C@H](O)CC[C@@H](O)C[C@@H](O)CC(=O)O[C@H]1C)C[C@H](O)[C@H]2C(=O)O` [Amphotericin B], the glomerular separation in assay [1] was 3.69 ± 2.9. In addition, in assay [2], the glomerular width stood at 0.907 ± 0.13. The “fraction of imaged embryos annotated” value in assay [3] was 0. For the same molecule, the “pronephric angle neck segment” value in assay [4] is 1.59 ± 0.016.

In assay [1], `CC[C@@H]1C(=O)OC[C@@H]1Cc1cncn1C` [Pilocarpine nitrate] came in with a glomerular separation of 1.19 ± 0.19. The glomerular width in assay [2] was found to be 1.04 ± 0.051. Further, in assay [3], the “fraction of imaged embryos annotated” value is 0.667. In addition, the “pronephric angle neck segment” value in assay [4] is 1.02 ± 0.021.

As to `Clc1ccc(CSC(Cn2ccnc2)c2ccc(Cl)cc2Cl)cc1` (stereo unspecified) [Sulconazole nitrate], in assay [1], the glomerular separation amounted to 2.88 ± 1.5. Moreover, in assay [2], the glomerular width came out at 0.798 ± 0.035. Moreover, the “fraction of imaged embryos annotated” value in assay [3] is 0.25. Further, in assay [4], the “pronephric angle neck segment” value was found to be 1.38 ± 0.15.

`NC1CCN(c2nc3c(cc2F)c(=O)c(C(=O)O)cn3-c2ccc(F)cc2F)C1` (stereo unspecified) [Tosufloxacin hydrochloride]: the glomerular separation in assay [1] came to 0.995 ± 0.36. The molecule further showed a glomerular width in assay [2] of 1.07 ± 0.074. In addition, the “fraction of imaged embryos annotated” value in assay [3] was determined as 0.833. For the same molecule, the “pronephric angle neck segment” value in assay [4] came to 1.038 ± 0.0028.

Take `COc1cc(C(=O)NS(=O)(=O)c2ccccc2C)ccc1Cc1cn(C)c2ccc(NC(=O)OC3CCCC3)cc12` [Zafirlukast]: the glomerular separation in assay [1] came out at 0.957 ± 0.46. The molecule also yielded a glomerular width in assay [2] of 0.9694 ± 0.0078. Moreover, in assay [3], the “fraction of imaged embryos annotated” value worked out at 1. Moreover, in assay [4], the “pronephric angle neck segment” value stood at 1.09 ± 0.065.

As for `Cc1nc2n(c(=O)c1CCN1CCC(c3noc4cc(F)ccc34)CC1)CCCC2` [Risperidone], the glomerular separation in assay [1] was determined as 0.741 ± 0.16. The glomerular width in assay [2] turned out to be 1.04 ± 0.043. For the same molecule, the “fraction of imaged embryos annotated” value in assay [3] was found to be 1. The “pronephric angle neck segment” value in assay [4] was found to be 0.974 ± 0.021.

Molecule `CC[N+](CC)(CC)CCC(O)(c1ccccc1)C1CCCCC1` (stereo unspecified) [Tridihexethyl chloride] yielded a glomerular separation in assay [1] of 1.14 ± 0.4. Moreover, the glomerular width in assay [2] turned out to be 0.925 ± 0.012. Besides, the “fraction of imaged embryos annotated” value in assay [3] stood at 0.818. Besides, the “pronephric angle neck segment” value in assay [4] came out at 1.04 ± 0.026.

Molecule `O=C1c2cccc3c2[C@H](CCC3)CN1[C@@H]1CN2CCC1CC2` [Palonosetron hydrochloride] came in with a glomerular separation in assay [1] of 1.08 ± 0.37. In assay [2], the glomerular width was determined as 0.975 ± 0.023. Moreover, the “fraction of imaged embryos annotated” value in assay [3] is 0.667. Further, the “pronephric angle neck segment” value in assay [4] came out at 1 ± 0.038.

In turn, `Nc1nc2ccc(OC(F)(F)F)cc2s1` [Riluzole hydrochloride] yielded a glomerular separation in assay [1] of 0.834 ± 0.22. In assay [2], this molecule showed a glomerular width of 0.964 ± 0.02. Also, the “fraction of imaged embryos annotated” value in assay [3] stood at 0.833. Besides, the “pronephric angle neck segment” value in assay [4] worked out at 1.036 ± 0.0021.

In assay [1], `Cc1ccc(-c2cc(C(F)(F)F)nn2-c2ccc(S(N)(=O)=O)cc2)cc1` [Celecoxib] showed a glomerular separation of 0.968 ± 0.38. This molecule had a glomerular width in assay [2] of 0.913 ± 0.059. Also, the “fraction of imaged embryos annotated” value in assay [3] turned out to be 0.833. Further, the “pronephric angle neck segment” value in assay [4] was 1.06 ± 0.014.

`CC1(C)O[C@@H]2C[C@H]3[C@@H]4C[C@H](F)C5=CC(=O)C=C[C@]5(C)[C@@]4(F)[C@@H](O)C[C@]3(C)[C@]2(C(=O)CO)O1` [Fluocinolone acetonide]: the glomerular separation in assay [1] was found to be 1.23 ± 0.54. Moreover, the glomerular width in assay [2] was 1.26 ± 0.028. For the same molecule, the “fraction of imaged embryos annotated” value in assay [3] was determined as 0.0833. Besides, the “pronephric angle neck segment” value in assay [4] stood at 1.02 ± 0.065.

`CO[C@@]1(NC(=O)Cc2cccs2)C(=O)N2C(C(=O)O)=C(COC(N)=O)CS[C@@H]21` [Cefoxitin sodium salt] yielded a glomerular separation in assay [1] of 0.796 ± 0.27. This molecule returned a glomerular width in assay [2] of 0.975 ± 0.012. Also, the “fraction of imaged embryos annotated” value in assay [3] amounted to 0.833. The “pronephric angle neck segment” value in assay [4] turned out to be 0.968 ± 0.04.

In assay [1], `CC(C)N1CCN(c2ccc(OCC3COC(Cn4cncn4)(c4ccc(Cl)cc4Cl)O3)cc2)CC1` (stereo unspecified) [Terconazole] returned a glomerular separation of 0.864 ± 0.17. The glomerular width in assay [2] turned out to be 1.0642 ± 0.00066. In addition, the “fraction of imaged embryos annotated” value in assay [3] amounted to 1. In addition, the “pronephric angle neck segment” value in assay [4] was determined as 0.948 ± 0.017.

On to `Nc1ccc(S(=O)(=O)NC(=O)c2ccccc2)cc1` [Sulfabenzamide], for which, in assay [1], the glomerular separation stood at 1.2 ± 0.49. Moreover, the glomerular width in assay [2] stood at 0.98 ± 0.04. In addition, the “fraction of imaged embryos annotated” value in assay [3] was 0.667. Besides, the “pronephric angle neck segment” value in assay [4] was found to be 1.09 ± 0.0044.

As for `CN1CCN2c3ccccc3Cc3ccccc3C2C1` (stereo unspecified) [Mianserine hydrochloride], the glomerular separation in assay [1] was determined as 1.3 ± 0.59. The glomerular width in assay [2] was determined as 0.983 ± 0.035. The “fraction of imaged embryos annotated” value in assay [3] came to 0.833. For the same molecule, in assay [4], the “pronephric angle neck segment” value was found to be 0.9786 ± 0.0076.

`NC[C@H]1O[C@H](O[C@H]2[C@H](O)[C@@H](O[C@H]3O[C@H](CO)[C@@H](O)[C@H](N)[C@H]3O)[C@H](N)C[C@@H]2N)[C@H](N)C[C@@H]1O` [Tobramycin]: the glomerular separation in assay [1] amounted to 1.49 ± 0.73. Moreover, the glomerular width in assay [2] came out at 0.94 ± 0.056. Moreover, the “fraction of imaged embryos annotated” value in assay [3] worked out at 0.583. In addition, in assay [4], the “pronephric angle neck segment” value stood at 1.01 ± 0.011.

The molecule `CN1C(C(=O)Nc2ccccn2)=C(O)c2sccc2S1(=O)=O` [Tenoxicam] returned a glomerular separation in assay [1] of 0.97 ± 0.16. The glomerular width in assay [2] was 0.985 ± 0.022. Further, the “fraction of imaged embryos annotated” value in assay [3] is 0.917. For the same molecule, the “pronephric angle neck segment” value in assay [4] came out at 0.999 ± 0.028.

`CCOc1ccc2ccccc2c1C(=O)N[C@@H]1C(=O)N2[C@@H]1SC(C)(C)[C@@H]2C(=O)O` [Nafcillin sodium salt monohydrate] yielded a glomerular separation in assay [1] of 0.868 ± 0.32. The molecule also displayed a glomerular width in assay [2] of 0.941 ± 0.019. The “fraction of imaged embryos annotated” value in assay [3] came out at 0.833. Also, the “pronephric angle neck segment” value in assay [4] came out at 1.041 ± 0.0022.

For the molecule `CCN(CC)CC#CCOC(=O)C(O)(c1ccccc1)C1CCCCC1` (stereo unspecified) [Oxybutynin chloride], the glomerular separation in assay [1] worked out at 1.32 ± 0.54. The molecule also showed a glomerular width in assay [2] of 1.04 ± 0.022. Moreover, the “fraction of imaged embryos annotated” value in assay [3] came to 1. For the same molecule, in assay [4], the “pronephric angle neck segment” value stood at 0.985 ± 0.028.

Consider `NCc1ccccc1CC(=O)N[C@@H]1C(=O)N2C(C(=O)O)=C(CSc3nnnn3CC(=O)O)CS[C@H]12` [Ceforanide], for which, in assay [1], the glomerular separation came to 1.15 ± 0.8. The same molecule had a glomerular width in assay [2] of 0.949 ± 0.091. Moreover, the “fraction of imaged embryos annotated” value in assay [3] turned out to be 0.833. Also, the “pronephric angle neck segment” value in assay [4] came to 1.08 ± 0.038.

Take `CC(=O)Oc1cc(C(F)(F)F)ccc1C(=O)O` [Triflusal]: in assay [1], the glomerular separation was found to be 1.26 ± 0.59. This molecule registered a glomerular width in assay [2] of 0.901 ± 0.012. For the same molecule, the “fraction of imaged embryos annotated” value in assay [3] worked out at 0.917. In assay [4], the “pronephric angle neck segment” value worked out at 1.02 ± 0.031.

Turning to `CC(=C(CCO)SSCC1CCCO1)N(C=O)Cc1cnc(C)nc1N` (stereo in doubt) [Fursultiamine Hydrochloride], the glomerular separation in assay [1] turned out to be 1.06 ± 0.24. Besides, in assay [2], the glomerular width is 0.996 ± 0.027. In addition, the “fraction of imaged embryos annotated” value in assay [3] amounted to 0.833. The “pronephric angle neck segment” value in assay [4] was 1.005 ± 0.0057.
